How the values were obtained:
Experiment in all cases: DAPPL (digital affinity profiling via proximity ligation, sequencing); 10 mM Tris-HCl pH 7.5, 50 mM NaCl, 1 mM DTT, 4% glycerol, room temperature, 30 min; GST-TFs on glutathione beads, 16-mer random dsDNA library, 0.1% formaldehyde crosslink after washing; high values mean tight binding
FLI1 = molecular target: T1, FLI1 (Homo sapiens, UniProt Q01543 1-452); conditions: protein: recombinant; tags: N-terminal GST; dsDNA, one strand shown
T1 sequence: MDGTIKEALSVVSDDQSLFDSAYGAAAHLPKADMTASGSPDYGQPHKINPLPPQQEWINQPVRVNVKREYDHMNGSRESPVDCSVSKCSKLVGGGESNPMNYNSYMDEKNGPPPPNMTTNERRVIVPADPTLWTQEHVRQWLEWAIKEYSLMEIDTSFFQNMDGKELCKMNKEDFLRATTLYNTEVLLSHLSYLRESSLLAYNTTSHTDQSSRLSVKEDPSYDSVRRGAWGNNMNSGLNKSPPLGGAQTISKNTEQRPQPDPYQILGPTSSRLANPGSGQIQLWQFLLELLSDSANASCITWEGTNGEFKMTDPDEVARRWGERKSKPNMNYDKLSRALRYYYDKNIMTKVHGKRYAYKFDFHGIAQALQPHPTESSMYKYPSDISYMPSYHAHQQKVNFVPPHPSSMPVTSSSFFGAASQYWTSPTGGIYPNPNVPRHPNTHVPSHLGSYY
Outline: (§1)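 A tag-only sample was pooled with DNA-barcoded human transcription factors that had been expressed in yeast as GST fusions and captured on glutathione beads. The pools were incubated for 30 min at room temperature with 200 nmole of a random double-stranded 16-mer DNA library in Tris/NaCl/DTT/glycerol buffer, then washed, crosslinked with 0.1% formaldehyde, proximity-ligated (BsaI/T4 ligase, 1 h, 37 °C), PCR-amplified and sequenced on an Illumina NextSeq500. Binding signal is each hexamer's read frequency for a factor divided by its frequency for the tag-only sample.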

ELK1 = molecular target: T2, ELK1 (Homo sapiens, UniProt P19419 1-428); conditions: protein: recombinant; tags: N-terminal GST; dsDNA, one strand shown
T2 sequence: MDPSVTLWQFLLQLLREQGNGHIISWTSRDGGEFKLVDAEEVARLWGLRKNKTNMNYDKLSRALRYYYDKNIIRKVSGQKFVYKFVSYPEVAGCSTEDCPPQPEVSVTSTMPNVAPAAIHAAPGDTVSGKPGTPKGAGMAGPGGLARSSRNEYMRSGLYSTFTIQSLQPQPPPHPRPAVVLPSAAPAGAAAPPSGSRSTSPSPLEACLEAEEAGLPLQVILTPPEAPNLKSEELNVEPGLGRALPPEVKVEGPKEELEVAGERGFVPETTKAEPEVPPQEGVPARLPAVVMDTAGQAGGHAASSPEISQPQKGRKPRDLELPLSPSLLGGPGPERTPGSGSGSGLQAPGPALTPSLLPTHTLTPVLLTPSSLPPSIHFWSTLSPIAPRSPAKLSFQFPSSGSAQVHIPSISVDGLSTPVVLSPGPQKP
Outline: as §1

GABPA = molecular target: T3, GABPA (Homo sapiens, UniProt Q06546 1-454); conditions: protein: recombinant; tags: N-terminal GST; dsDNA, one strand shown
T3 sequence: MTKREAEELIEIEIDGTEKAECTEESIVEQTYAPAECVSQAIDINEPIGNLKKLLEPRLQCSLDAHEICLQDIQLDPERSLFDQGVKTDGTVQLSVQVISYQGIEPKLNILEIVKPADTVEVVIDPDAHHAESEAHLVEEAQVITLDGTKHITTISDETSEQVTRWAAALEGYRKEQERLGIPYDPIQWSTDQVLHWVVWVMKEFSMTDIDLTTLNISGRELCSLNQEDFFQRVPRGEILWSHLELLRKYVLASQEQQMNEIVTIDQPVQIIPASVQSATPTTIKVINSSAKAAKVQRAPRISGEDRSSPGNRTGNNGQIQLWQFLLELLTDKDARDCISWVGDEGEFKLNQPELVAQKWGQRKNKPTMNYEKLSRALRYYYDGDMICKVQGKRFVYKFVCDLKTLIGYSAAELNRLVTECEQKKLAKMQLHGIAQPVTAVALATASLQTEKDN
Outline: as §1

ERG = molecular target: T4, ERG (Homo sapiens, UniProt P11308 1-479); conditions: protein: recombinant; tags: N-terminal GST; dsDNA, one strand shown
T4 sequence: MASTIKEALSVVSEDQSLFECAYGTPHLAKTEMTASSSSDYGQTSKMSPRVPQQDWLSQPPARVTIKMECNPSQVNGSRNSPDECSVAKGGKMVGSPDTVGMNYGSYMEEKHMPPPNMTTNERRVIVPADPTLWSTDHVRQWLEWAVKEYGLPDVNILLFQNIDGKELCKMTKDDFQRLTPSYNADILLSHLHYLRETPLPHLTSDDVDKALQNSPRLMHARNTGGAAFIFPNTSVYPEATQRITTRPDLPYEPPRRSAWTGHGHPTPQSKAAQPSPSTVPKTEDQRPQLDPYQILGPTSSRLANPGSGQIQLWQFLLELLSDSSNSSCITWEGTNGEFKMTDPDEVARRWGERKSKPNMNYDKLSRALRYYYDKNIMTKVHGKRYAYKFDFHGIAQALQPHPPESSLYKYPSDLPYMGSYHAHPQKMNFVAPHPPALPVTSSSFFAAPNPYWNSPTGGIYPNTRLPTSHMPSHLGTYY
Outline: as §1

ELF1 = ELF1 (Homo sapiens, UniProt P32519 1-619); conditions: protein: recombinant; tags: N-terminal GST; dsDNA, one strand shown
Outline: as §1

EHF = molecular target: T5, EHF (Homo sapiens, UniProt Q9NZC4 1-300); conditions: protein: recombinant; tags: N-terminal GST; dsDNA, one strand shown
T5 sequence: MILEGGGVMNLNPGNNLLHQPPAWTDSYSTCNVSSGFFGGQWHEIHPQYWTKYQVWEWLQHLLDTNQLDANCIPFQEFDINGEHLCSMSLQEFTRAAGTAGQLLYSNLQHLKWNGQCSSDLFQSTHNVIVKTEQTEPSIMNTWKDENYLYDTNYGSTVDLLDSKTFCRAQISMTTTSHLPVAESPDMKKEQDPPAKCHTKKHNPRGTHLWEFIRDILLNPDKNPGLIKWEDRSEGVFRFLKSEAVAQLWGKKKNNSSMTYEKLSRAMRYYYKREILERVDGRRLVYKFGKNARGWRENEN
Outline: as §1

SPI1 = SPI1 (Homo sapiens, UniProt P17947 1-270); conditions: protein: recombinant; tags: N-terminal GST; dsDNA, one strand shown
Outline: as §1

SPIB = SPIB (Homo sapiens, UniProt Q01892 1-262); conditions: protein: recombinant; tags: N-terminal GST; dsDNA, one strand shown
Outline: as §1

ELK3 = molecular target: T6, ELK3 (Homo sapiens, UniProt P41970 1-407); conditions: protein: recombinant; tags: N-terminal GST; dsDNA, one strand shown
T6 sequence: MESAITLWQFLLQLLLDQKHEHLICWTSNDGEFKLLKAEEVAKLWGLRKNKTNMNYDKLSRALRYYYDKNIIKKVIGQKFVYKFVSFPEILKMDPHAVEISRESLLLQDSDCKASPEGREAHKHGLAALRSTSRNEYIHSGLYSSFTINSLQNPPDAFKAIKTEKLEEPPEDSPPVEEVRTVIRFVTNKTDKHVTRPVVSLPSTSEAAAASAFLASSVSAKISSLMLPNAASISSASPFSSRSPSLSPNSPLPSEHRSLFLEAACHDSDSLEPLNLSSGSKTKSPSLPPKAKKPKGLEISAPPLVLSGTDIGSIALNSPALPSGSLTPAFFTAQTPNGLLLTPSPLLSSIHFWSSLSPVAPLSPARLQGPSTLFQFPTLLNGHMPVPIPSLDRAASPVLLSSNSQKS
Outline: as §1

FEV = molecular target: T7, FEV (Homo sapiens, UniProt Q99581 1-238); conditions: protein: recombinant; tags: N-terminal GST; dsDNA, one strand shown
T7 sequence: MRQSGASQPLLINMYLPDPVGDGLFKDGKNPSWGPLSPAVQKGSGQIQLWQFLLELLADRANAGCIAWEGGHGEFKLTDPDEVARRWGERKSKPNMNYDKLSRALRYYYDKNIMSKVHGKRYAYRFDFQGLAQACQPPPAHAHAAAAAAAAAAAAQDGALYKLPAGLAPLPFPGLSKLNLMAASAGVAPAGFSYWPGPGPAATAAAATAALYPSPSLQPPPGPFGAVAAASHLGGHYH
Outline: as §1

ETV5 = ETV5 (Homo sapiens, UniProt P41161 1-510); conditions: protein: recombinant; tags: N-terminal GST; dsDNA, one strand shown
Outline: as §1

HSF1 = HSF1 (Homo sapiens, UniProt Q00613 1-529); conditions: protein: recombinant; tags: N-terminal GST; chain copies: 3; dsDNA, one strand shown
Outline: as §1

SPIC = molecular target: T8, SPIC (Homo sapiens, UniProt Q8N5J4 1-248); conditions: protein: recombinant; tags: N-terminal GST; dsDNA, one strand shown
T8 sequence: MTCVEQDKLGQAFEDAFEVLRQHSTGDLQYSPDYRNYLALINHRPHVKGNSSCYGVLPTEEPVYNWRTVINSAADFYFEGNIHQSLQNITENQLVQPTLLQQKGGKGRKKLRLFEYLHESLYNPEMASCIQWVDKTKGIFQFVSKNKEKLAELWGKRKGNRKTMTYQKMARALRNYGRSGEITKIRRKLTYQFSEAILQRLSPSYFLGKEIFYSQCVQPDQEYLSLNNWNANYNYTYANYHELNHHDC
Outline: as §1

ELF4 = ELF4 (Homo sapiens, UniProt Q99607 1-663); conditions: protein: recombinant; tags: N-terminal GST; dsDNA, one strand shown
Outline: as §1

ELK4 = molecular target: T9, ELK4 (Homo sapiens, UniProt P28324-2 1-405); conditions: protein: recombinant; tags: N-terminal GST; dsDNA, one strand shown
T9 sequence: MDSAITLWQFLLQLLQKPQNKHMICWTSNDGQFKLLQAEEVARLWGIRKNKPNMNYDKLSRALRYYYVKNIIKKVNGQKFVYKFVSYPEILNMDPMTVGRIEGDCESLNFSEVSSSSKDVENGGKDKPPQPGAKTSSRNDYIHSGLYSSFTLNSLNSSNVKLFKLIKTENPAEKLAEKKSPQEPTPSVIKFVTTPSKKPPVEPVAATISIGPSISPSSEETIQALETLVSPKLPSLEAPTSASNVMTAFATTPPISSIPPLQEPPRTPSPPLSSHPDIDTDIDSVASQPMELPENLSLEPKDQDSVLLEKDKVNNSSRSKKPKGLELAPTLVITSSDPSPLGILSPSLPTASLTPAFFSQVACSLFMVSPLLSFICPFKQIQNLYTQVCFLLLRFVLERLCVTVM
Outline: as §1

ETV2 = molecular target: T10, ETV2 (Homo sapiens, UniProt O00321 1-342); conditions: protein: recombinant; tags: N-terminal GST; dsDNA, one strand shown
T10 sequence: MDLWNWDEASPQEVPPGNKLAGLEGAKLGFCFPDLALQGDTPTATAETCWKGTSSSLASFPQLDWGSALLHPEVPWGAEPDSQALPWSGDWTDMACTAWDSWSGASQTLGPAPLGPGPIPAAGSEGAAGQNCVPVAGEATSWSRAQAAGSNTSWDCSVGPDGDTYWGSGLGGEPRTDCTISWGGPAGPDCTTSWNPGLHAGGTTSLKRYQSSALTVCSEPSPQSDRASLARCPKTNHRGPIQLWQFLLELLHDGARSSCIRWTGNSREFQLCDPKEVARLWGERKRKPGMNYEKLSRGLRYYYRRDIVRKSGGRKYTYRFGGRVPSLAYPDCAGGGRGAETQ
Outline: as §1

ELF3 = molecular target: T11, ELF3 (Homo sapiens, UniProt P78545 1-371); conditions: protein: recombinant; tags: N-terminal GST; dsDNA, one strand shown
T11 sequence: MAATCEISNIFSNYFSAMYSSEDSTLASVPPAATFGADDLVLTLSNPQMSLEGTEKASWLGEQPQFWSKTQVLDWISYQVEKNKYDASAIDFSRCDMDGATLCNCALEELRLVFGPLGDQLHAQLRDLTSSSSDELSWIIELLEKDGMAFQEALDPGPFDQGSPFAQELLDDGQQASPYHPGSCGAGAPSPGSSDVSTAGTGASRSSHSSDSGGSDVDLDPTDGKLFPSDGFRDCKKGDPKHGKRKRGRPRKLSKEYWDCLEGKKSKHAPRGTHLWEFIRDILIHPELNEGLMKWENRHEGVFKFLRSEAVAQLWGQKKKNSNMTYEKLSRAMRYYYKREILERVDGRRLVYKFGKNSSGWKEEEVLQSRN
Outline: as §1

CRX = CRX (Homo sapiens, UniProt O43186 1-299); conditions: protein: recombinant; tags: N-terminal GST; dsDNA, one strand shown
Outline: as §1

ETV1 = ETV1 (Homo sapiens, UniProt P50549 1-477); conditions: protein: recombinant; tags: N-terminal GST; dsDNA, one strand shown
Outline: as §1

Chain of ETV1 (P50549 whole entry): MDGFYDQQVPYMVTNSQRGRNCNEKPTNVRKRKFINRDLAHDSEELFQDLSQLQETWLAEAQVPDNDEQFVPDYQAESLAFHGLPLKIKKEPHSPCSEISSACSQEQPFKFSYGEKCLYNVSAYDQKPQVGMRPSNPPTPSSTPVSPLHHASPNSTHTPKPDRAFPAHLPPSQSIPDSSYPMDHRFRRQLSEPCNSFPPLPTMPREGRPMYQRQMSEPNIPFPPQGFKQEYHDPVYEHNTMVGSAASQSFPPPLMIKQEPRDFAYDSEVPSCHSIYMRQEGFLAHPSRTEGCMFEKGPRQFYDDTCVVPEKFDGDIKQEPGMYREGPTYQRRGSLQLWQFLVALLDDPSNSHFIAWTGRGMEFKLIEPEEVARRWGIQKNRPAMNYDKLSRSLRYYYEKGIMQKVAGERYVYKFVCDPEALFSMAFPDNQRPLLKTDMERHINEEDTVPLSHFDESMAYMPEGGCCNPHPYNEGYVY
Chain of SPIB (Q01892 whole entry): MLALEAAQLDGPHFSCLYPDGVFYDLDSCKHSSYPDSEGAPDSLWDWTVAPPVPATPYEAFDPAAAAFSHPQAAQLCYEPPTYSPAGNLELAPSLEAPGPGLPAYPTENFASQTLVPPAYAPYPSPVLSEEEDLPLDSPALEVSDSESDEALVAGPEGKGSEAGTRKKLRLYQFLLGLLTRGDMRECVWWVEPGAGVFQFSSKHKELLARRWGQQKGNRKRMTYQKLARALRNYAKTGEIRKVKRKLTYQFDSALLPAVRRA
Chain of ELF4 (Q99607 whole entry): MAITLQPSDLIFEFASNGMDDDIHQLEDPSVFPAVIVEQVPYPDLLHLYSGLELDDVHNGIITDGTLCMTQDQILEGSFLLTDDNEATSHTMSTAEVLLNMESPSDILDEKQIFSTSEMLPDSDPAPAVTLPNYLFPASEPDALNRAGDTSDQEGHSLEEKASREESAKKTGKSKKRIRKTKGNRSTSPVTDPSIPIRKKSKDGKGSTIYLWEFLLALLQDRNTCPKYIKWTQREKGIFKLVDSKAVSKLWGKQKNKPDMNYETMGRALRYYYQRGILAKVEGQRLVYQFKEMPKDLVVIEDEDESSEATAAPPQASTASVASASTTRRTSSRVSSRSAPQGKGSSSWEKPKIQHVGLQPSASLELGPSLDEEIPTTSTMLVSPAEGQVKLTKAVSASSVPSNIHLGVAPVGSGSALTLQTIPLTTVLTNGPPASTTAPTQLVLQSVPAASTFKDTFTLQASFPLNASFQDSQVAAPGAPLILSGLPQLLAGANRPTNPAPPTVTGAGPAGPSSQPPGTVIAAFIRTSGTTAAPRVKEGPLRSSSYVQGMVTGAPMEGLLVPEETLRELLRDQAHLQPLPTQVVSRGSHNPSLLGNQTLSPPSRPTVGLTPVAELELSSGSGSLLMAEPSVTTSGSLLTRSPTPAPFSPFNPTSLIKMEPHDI
Chain of ETV5 (P41161 whole entry): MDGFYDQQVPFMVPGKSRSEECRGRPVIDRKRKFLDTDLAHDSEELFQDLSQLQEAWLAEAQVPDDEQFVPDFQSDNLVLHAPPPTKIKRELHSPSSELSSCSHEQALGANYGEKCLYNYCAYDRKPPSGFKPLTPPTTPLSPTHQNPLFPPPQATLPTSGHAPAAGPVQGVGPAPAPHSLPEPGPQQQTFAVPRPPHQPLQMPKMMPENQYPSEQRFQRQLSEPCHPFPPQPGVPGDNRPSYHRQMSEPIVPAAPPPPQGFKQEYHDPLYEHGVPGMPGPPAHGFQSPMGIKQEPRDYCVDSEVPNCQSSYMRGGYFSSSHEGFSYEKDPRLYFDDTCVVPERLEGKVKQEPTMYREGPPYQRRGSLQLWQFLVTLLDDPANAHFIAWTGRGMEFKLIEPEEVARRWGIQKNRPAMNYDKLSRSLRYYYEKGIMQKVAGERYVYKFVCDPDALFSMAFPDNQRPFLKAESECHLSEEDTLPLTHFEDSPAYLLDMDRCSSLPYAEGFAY
Chain of HSF1 (Q00613 whole entry): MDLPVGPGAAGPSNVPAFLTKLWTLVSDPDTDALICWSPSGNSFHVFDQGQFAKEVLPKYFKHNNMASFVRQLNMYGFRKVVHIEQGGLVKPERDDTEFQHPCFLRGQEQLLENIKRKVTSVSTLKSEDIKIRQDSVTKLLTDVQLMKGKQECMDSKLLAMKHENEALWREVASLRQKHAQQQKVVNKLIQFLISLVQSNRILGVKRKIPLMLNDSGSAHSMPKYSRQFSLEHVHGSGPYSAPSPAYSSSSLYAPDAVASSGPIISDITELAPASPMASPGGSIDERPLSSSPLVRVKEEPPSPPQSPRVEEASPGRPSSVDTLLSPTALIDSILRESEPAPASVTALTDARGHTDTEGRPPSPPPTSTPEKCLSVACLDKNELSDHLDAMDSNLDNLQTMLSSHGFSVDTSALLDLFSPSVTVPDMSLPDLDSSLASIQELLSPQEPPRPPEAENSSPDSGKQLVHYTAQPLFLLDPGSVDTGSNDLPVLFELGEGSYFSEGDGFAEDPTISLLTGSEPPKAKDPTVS
Chain of ELF1 (P32519 whole entry): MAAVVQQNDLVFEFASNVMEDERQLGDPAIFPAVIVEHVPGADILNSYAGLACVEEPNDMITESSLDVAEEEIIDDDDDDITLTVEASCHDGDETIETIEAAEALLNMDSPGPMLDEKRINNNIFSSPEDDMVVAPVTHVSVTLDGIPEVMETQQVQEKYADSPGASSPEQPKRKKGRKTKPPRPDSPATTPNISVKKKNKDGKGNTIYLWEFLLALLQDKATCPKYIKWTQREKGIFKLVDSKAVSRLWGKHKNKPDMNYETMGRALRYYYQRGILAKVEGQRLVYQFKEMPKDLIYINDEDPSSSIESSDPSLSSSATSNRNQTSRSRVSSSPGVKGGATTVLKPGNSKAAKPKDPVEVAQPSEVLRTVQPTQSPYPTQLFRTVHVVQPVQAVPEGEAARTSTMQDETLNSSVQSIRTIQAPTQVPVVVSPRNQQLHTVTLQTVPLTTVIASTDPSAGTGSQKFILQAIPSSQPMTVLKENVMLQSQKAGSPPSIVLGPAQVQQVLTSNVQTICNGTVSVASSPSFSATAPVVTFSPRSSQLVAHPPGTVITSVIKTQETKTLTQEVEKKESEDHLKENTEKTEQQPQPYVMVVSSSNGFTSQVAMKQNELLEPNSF
Chain of CRX (O43186 whole entry): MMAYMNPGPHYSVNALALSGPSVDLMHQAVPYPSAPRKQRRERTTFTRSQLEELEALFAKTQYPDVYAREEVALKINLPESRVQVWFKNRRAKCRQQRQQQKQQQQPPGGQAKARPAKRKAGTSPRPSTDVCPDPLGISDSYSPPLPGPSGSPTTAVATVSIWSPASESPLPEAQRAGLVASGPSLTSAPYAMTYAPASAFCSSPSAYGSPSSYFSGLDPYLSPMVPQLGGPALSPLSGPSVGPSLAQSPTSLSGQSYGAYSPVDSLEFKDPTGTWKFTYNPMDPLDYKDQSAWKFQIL

Sequence: TATACT
- binding signal (FLI1): 1.25 fold enrichment (6-mer frequency, TF over GST control)
- binding signal (ELK1): 1.41 fold enrichment (6-mer frequency, TF over GST control)
- binding signal (GABPA): 1.43 fold enrichment (6-mer frequency, TF over GST control)
- binding signal (ERG): 1.29 fold enrichment (6-mer frequency, TF over GST control)
- binding signal (ELF1): 1.39 fold enrichment (6-mer frequency, TF over GST control)
- binding signal (EHF): 1.39 fold enrichment (6-mer frequency, TF over GST control)
- binding signal (SPI1): 1.35 fold enrichment (6-mer frequency, TF over GST control)
- binding signal (SPIB): 1.36 fold enrichment (6-mer frequency, TF over GST control)
- binding signal (ELK3): 1.43 fold enrichment (6-mer frequency, TF over GST control)
- binding signal (FEV): 1.29 fold enrichment (6-mer frequency, TF over GST control)
- binding signal (ETV5): 1.34 fold enrichment (6-mer frequency, TF over GST control)
- binding signal (HSF1): 1.4 fold enrichment (6-mer frequency, TF over GST control)
- binding signal (SPIC): 1.43 fold enrichment (6-mer frequency, TF over GST control)
- binding signal (ELF4): 1.31 fold enrichment (6-mer frequency, TF over GST control)
- binding signal (ELK4): 1.25 fold enrichment (6-mer frequency, TF over GST control)
- binding signal (ETV2): 1.31 fold enrichment (6-mer frequency, TF over GST control)
- binding signal (ELF3): 1.3 fold enrichment (6-mer frequency, TF over GST control)
- binding signal (CRX): 1.68 fold enrichment (6-mer frequency, TF over GST control)
- binding signal (ETV1): 1.34 fold enrichment (6-mer frequency, TF over GST control)

From PMC7862700, “An all-to-all approach to the identification of sequence-specific readers for epigenetic DNA modifications on cytosine”
